From PubChem BioAssay (NCATS) come the findings set out here.

Assay [1] in a line: Confirmation and Secondary Assay for Modulators of Hemoglobin Beta Chain Splicing at IVS2 654 locus (AID 910).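 Note: HeLa cells stably carrying EGFP split by mutant beta-globin IVS2-654 intron; per-well total GFP intensity by laser scanning cytometry after 2-day treatment.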 As to conditions: HeLa EGFP-654 splicing reporter, GFP fluorescence, 48 h; series mostly up to 46.1 µM. The procedure, abridged: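 Readout: per-well total peak green fluorescence (488 nm ex, 500–520 nm em) from objects 5–250 µm, reflecting correct splicing of an EGFP-654 reporter. Compounds were applied for 2 days at 37 °C to overnight-plated HeLa EGFP-654 cells; controls were DMSO and 500 nM IVS2-654 PNA.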

Assay [2] is described as follows: Cell Viability - LYMP2-001 (AID 921). Note: nearly all actives have a fitted effect of over 70% in size. As to conditions: LYMP2-001 lymphoblastoid cell viability; series mostly up to 92.2 µM. The gist of the method:
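Human lymphoblastoid LYMP2-001 cells, 2500 per well, in complete medium, treated 24 h at 37 C. Viability from cellular ATP by CellTiter-Glo luminescence; AC50 from Hill-equation fits of qHTS concentration-response.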

Assay [3] can be described thus: Confirmation and Secondary Assay for Modulators of Hemoglobin Beta Chain Splicing at IVS2 705 locus (AID 930).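 For activation: HeLa cells stably expressing the EGFP-705 splicing reporter.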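 Note: GFP fluorescence per well restored by corrected splicing of the IVS2-705 intron in EGFP.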 Note: potency is the fitted concentration of half-maximal effect. As to conditions: HeLa EGFP-705 splicing reporter, GFP fluorescence, 48 h; series mostly up to 46.1 µM. The gist of the method: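 HeLa IVS2-705 EGFP reporter cells, 500/well, compound 2 d at 37C; correct splicing yields fluorescent EGFP. Control: 500 nM antisense PNA. Read-out: total peak GFP intensity.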

In assay [4] the target is Cytochrome P450 2C19 (Homo sapiens) (UniProt P33261). Nature of the assay: qHTS Assay for Inhibitors and Substrates of Cytochrome P450 2C19 (AID 899). Note: nearly all actives have a fitted effect of over 60% in size. The settings on record: recombinant CYP2C19, luciferin-H EGE luminescence; series mostly up to 57.1 µM. The gist of the method: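 Luminescence readout of luciferin formed from 10uM Luciferin-H EGE (KM level) by 5 nM CYP2C19 in 50mM KPO4. 60 min NADPH-driven reaction at 37C after 10 min compound preincubation; data scaled to 57uM ketoconazole inhibition.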
Sequence of Cytochrome P450 2C19 (Homo sapiens) (P33261 whole entry, looked up): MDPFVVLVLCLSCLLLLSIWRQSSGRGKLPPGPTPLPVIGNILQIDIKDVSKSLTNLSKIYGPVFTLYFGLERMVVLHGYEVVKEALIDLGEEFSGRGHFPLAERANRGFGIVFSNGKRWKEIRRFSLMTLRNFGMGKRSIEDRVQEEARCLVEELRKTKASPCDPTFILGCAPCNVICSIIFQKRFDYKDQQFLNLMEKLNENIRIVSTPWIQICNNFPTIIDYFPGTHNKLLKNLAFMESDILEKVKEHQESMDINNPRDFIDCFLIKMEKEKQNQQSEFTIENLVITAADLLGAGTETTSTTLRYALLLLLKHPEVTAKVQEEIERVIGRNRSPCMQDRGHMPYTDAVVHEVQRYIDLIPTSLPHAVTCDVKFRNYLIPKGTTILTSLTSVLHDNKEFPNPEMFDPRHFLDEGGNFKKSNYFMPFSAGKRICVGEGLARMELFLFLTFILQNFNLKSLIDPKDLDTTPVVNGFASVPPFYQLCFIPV
A general note: qHTS replaces the single test concentration by a dilution series.

Assay [5] is described as follows: qHTS Assay for Identification of Small Molecule Agonists for Thrombopoietin (TPO) Signaling Pathway (AID 917). The settings on record: TPO signaling pathway reporter cells, agonist qHTS, stimulated with TPO at its EC50; series mostly up to 38.5 µM. The procedure, abridged:
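Murine Ba/F3 cells expressing human TPO receptor and GPIIb-promoter luciferase, IL-3-starved overnight, given compound plus TPO at 26 pM (EC50). After 24 h at 37 C, 5% CO2, luminescence read.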

Assay [6] has as its target Pyruvate kinase (Leishmania mexicana) (UniProt Q27686). Description: qHTS Validation Assay for Inhibitors of Leishmania Mexicana Pyruvate Kinase (AID 945). As to conditions: purified L. mexicana pyruvate kinase, enzyme activity, E451W mutant enzyme; series mostly up to 57.5 µM. The procedure, abridged:
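Eight-point qHTS titrations; enzyme 0.2 nM LmPYK (E451W mutant); substrates 0.5 mM PEP, 0.1 mM ADP; 7 mM MgCl2; 1 h room temperature; PKLight luminescence normalized to neutral control.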

Assay [7] addresses Muscarinic acetylcholine receptor M1 (Rattus norvegicus) (UniProt P08482). Nature of the assay: qHTS Assay for Antagonists of Acetylcholine Muscarinic M1 Receptor: Kinetic Measurement of Intracellular Calcium Response (AID 943). Note: nearly all actives have a fitted effect of over 75% in size. Note: potency is the fitted concentration of half-maximal effect. The settings on record: M1-expressing cells, kinetic intracellular calcium fluorescence; series mostly up to 35.3 µM. The gist of the method:
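CHO cells expressing rat M1 receptor, Fluo-4 loaded, preincubated 10 min with compound, then stimulated with EC80 carbachol (100 nM final). Kinetic calcium fluorescence over 4 min; response taken as peak over basal signal.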

For assay [8] the target is unchanged. Nature of the assay: qHTS Assay for Antagonists of Acetylcholine Muscarinic M1 Receptor: Measurement of IP-One Response (AID 944). Note: nearly all actives have a fitted effect of over 75% in size. Note: potency is the fitted concentration of half-maximal effect. As to conditions: CHO-M1 cells, IP-One HTRF, antagonist mode; series mostly up to 46.1 µM. The procedure, abridged:
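CHO cells stably expressing rat M1, pretreated 10 min with compound, then stimulated 30 min with carbachol at EC80 (200 nM) in LiCl-containing buffer pH 7.4; IP1 accumulation read by HTRF competition (665/620 nm).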

A short description of assay [9]: qHTS Assay for Identification of Small Molecule Antagonists for Thrombopoietin (TPO) Signaling Pathway (AID 918). Note: potency is the fitted concentration of half-maximal effect; nearly all actives have a fitted effect of over 60% in size. As to conditions: TPO-dependent cell signaling reporter, antagonist mode. The gist of the method:
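Murine Ba/F3 cells expressing human TPO receptor and a Glycoprotein IIb promoter-luciferase reporter, IL-3-starved overnight, treated with compound plus TPO at EC50 (26 pM final). After 24 h at 37 C, luminescence read to detect inhibitors.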

Assay [10] can be described thus: qHTS Assay for Identification of Small Molecule Agonists for Hypoxia Response Element Signaling Pathway (AID 914; active = well fitted activation curve with a large enough effect in the signal ratio, with a control signal flat, not every such curve was filed as active; the % refers to the signal ratio). The settings on record: ME-180 (cervical carcinoma) HRE-bla reporter, beta-lactamase ratio, CoCl2, 17 h; hits give high values. The gist of the method:
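HRE-bla ME-180 assay for agonist-like enhancement of an EC50 CoCl2 stimulus: 17 h at 37 degrees Celsius, CCF4 for 2.5 h, ratiometric 460/530 nm signal converted to %Activity and fitted to AC50.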

SMILES strings stand for the structures. Unmarked numbers belong to inactive results. Results filed as inconclusive are left out. Entries that show only a call come without a potency. Calls of active or inactive are those of the source. Unless noted, calls come from the whole dose curve; as a rule, active = well fitted curve in the direction sought with a large enough effect; inconclusive = small, poorly fitted or top-dose-only effect, or another doubt; inactive = no such curve, though single readings can be large; an effect the other way counts as inactive or inconclusive.

Sequence of Pyruvate kinase (Leishmania mexicana) (Q27686 2-499 E452W): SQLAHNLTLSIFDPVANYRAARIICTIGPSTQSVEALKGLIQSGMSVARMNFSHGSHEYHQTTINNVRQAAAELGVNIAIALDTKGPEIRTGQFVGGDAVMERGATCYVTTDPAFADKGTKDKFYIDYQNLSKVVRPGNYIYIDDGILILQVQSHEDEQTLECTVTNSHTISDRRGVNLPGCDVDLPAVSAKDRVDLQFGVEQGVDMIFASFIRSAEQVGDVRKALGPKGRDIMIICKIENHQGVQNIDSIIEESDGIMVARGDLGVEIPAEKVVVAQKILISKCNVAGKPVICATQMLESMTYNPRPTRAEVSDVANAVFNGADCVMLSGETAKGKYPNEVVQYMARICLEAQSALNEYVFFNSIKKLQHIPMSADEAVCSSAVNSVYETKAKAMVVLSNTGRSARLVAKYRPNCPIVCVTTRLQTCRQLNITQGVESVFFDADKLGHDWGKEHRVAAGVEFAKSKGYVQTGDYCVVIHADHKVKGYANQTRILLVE
Sequence of Muscarinic acetylcholine receptor M1 (Rattus norvegicus) (P08482 whole entry, looked up): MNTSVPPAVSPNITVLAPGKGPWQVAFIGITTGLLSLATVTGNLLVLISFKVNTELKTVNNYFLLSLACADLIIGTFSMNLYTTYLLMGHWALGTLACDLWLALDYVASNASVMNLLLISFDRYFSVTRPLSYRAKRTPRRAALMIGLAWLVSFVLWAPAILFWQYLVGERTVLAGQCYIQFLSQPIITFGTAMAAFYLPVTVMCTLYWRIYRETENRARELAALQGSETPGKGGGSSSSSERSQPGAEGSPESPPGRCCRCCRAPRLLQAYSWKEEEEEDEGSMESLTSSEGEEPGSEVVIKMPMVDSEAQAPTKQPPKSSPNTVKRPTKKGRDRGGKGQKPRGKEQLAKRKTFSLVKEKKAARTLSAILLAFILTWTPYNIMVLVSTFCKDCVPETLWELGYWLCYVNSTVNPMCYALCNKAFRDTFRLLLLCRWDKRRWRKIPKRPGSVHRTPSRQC

Turning to `NC(=O)N/N=C/c1ccc([N+](=O)[O-])o1`, the molecule was classed as inactive in [1] and in assay [2]. In addition, the Potency entry in [3] is “inactive”.

Consider `CN(C)CCN(Cc1ccccc1)c1ccccn1`, for which the call in assay [1] was inactive. Moreover, in assay [3], the Potency entry is “inactive”.

Turning to `Cc1cccc(Nc2cc(Cl)nc(SCC(=O)O)n2)c1C`, the activity, negative = inhibition in assay [4] was 16.3% [at 11.4 µM]. Moreover, the result in [1] was inactive. For the same molecule, the Potency entry in [3] was “inactive”.

As to `CN(C)CCC=C1c2ccccc2CCc2ccccc21`, the result in assay [1], in assay [5] and in [6] was inactive. In addition, in assay [3], the Potency entry is “inactive”.

Consider `CC1(C)OC(=O)NC1=O`, for which the molecule was classed as inactive in assay [1]. The Potency result in [3] is “inactive”.

Consider `CC(C)C(=O)c1c(C(C)C)nn2ccccc12`, for which the Potency result in [4], in assay [7] and in [8] was “inactive” each time. The molecule was called inactive in assay [5] and in [6].

For the molecule `CCCCN(CCCC)CCCOC(=O)c1ccc(N)cc1`, the outcome in assay [1] was inactive. The Potency result in assay [3] is “inactive”.

As for `c1ccc(CN(CC2=NCCN2)c2ccccc2)cc1`, the outcome in [1] was inactive. Besides, the Potency result in assay [3] is “inactive”.

On to `Cc1cc(CC(=O)O)n(C)c1C(=O)c1ccc(Cl)cc1`, for which the molecule was classed as inactive in assay [1] and in assay [2]. In assay [3], the Potency entry was “inactive”.

In the case of `CN(C)CCOC(C)(c1ccccc1)c1ccccn1` (centres undefined), the result in [1] was inactive. The Potency result in [3] was “inactive”.

As for `C=Cc1c(C)c2cc3[nH]c(cc4nc(cc5nc(cc1[nH]2)C(C)=C5CCC(=O)O)C(CCC(=O)O)=C4C)c(C)c3C=C`, the Potency entry in assay [4], in assay [3], in assay [7] and in assay [8] was “inactive” throughout. In addition, the outcome in [1], in assay [5] and in assay [6] was inactive.

Consider `CCCn1cnc2c1c(=O)n(CCCCC(C)=O)c(=O)n2C`, for which the call in assay [5] and in [6] was inactive. The Potency entry in assay [7] and in [8] was “inactive” throughout.

Take `NC(=O)c1ncn([C@@H]2O[C@H](CO)[C@@H](O)[C@H]2O)n1`: the call in assay [2] was inactive. The Potency entry in assay [8] was “inactive”.

For the molecule `CC(C)NC[C@H](O)c1ccc(O)c(O)c1`, the result in [5] and in [6] was inactive.

Take `CC(=O)OCC(=O)[C@@]1(O)CC[C@H]2[C@@H]3CCC4=CC(=O)CC[C@]4(C)[C@H]3C(=O)C[C@@]21C`: the call in [5] and in assay [6] was inactive.

For `[Cl][In]([Cl])[Cl]`, the call in [2] was inactive.

For `C[C@]12CC[C@@H]3c4ccc(O)cc4CC[C@H]3[C@@H]1CCC2=O`, the molecule was called inactive in assay [5] and in [6].

Consider `CCCCCCCCCCCCCCCC(=O)NCCO`, for which the outcome in assay [5] and in assay [6] was inactive. In addition, the Potency entry in assay [8] is “inactive”.

`C[C@]12C[C@H](O)[C@H]3[C@@H](CCC4=CC(=O)CC[C@@]43C)[C@@H]1CC[C@@H]2C(=O)CO`: the molecule was called inactive in [2] and in [6]. Moreover, the Potency result in assay [7] and in assay [8] was “inactive” throughout.

`CCCCCCCCCCCCOS(=O)(=O)O`: the result in [2] was inactive.

`CCN(CC)CCOC(=O)C1(C2CCCCC2)CCCCC1`: the outcome in assay [1] and in assay [6] was inactive. For the same molecule, the Potency entry in [3] is “inactive”.

As to `NC1CCN(c2cccc(Cl)n2)CC1`, the outcome in assay [5] and in assay [6] was inactive.

For the molecule `CNCCCC1c2ccccc2C=Cc2ccccc21`, the Potency in [9] is 10 µM (active); in assay [8] it was 0.398 µM (active). Moreover, in [6], the outcome was inactive.

Consider `NCCNCCNCCNCCN`, for which the molecule was called inactive in [2].

Take `OCc1cc(C(O)CNCCCCCCOCCCCc2ccccc2)ccc1O` (centres undefined): the Potency in assay [9] was 10 µM (active). The Potency result in [8] was “inactive”. In addition, the call in assay [6] was inactive.

Take `O=C1O[C@H]([C@@H](O)CO)C(O)=C1O`: in [2], the result was inactive.

As for `Cc1cc(N)c2ccccc2[n+]1CCCCCCCCCC[n+]1c(C)cc(N)c2ccccc21`, the molecule was called inactive in [1] and in assay [6]. In addition, in assay [3], the Potency result was “inactive”. The Potency in [7] is 1.78 µM (active); in assay [8] it was 2.24 µM (active).

On to `C#CCN(C)Cc1ccccc1`, for which the molecule was called inactive in [5] and in assay [6]. In addition, the Potency entry in assay [7] and in assay [8] was “inactive” in each case.

Turning to `CCC(=O)c1ccc(O)cc1`, the activation in assay [10] is 5.29%.

As to `COc1ccccc1O`, the molecule was classed as inactive in [2].

As for `NC(N)=NCCC[C@H](N)C(=O)O`, the outcome in assay [5] and in [6] was inactive. Also, the Potency result in [8] was “inactive”.

With `Cc1cc2nc3c(=O)[nH]c(=O)nc-3n(C[C@H](O)[C@H](O)[C@H](O)CO)c2cc1C`, the call in assay [2] was inactive.

On to `Cc1ncc([N+](=O)[O-])n1CC(O)CCl` (centres undefined), for which, in [10], the activation is 4.13%.

For `COC(=O)C1=C(C)NC(C)=C(C(=O)OC)C1c1ccccc1[N+](=O)[O-]`, the outcome in assay [1] and in assay [6] was inactive. For the same molecule, the Potency entry in assay [3] is “inactive”.

For `N=c1c[n+](N2CCOCC2)[n-]o1`, the result in assay [5] and in assay [6] was inactive. The Potency result in [8] was “inactive”.

With `CCN(CC)CCCC(C)Nc1c2ccc(Cl)cc2nc2ccc(OC)cc12` (centres undefined), in assay [3], the Potency is 7.94 µM (active).

For the molecule `NCCNCCNCCN`, the molecule was classed as inactive in [2].

In the case of `CC1(C)[C@@H]2CC[C@@]1(C)C(=O)C2`, the call in assay [2] was inactive.
